In all, about 15,000 compounds went through this assay and about 60 (0.4%) were called active. The sample holds actives, similar compounds and a random draw of the others, so the mix is not that of the screen. Cut-off read from the data, not from the text of the source: active = activation above about 2.2%; inactive = the rest.

The experiment in a line: activates NOTCH signaling in reporter cells (AID 434982). Particulars: NOTCH signaling luciferase reporter cells, luminescence; at 2.5 µM; hits give high values.
Turning to `COCCOc1ccc(NC(=S)N2CCOCC2)cc1`, the activation is 0.32% (inactive). On to `Oc1ccccc1C=NCCCN=Cc1ccccc1O`, for which the activation is -0.99% (inactive).

Regarding `Cc1cc(-c2nc(C(=O)NN3CCCCC3)cs2)no1`, the activation is -0.7% (inactive). The same measure for `CCOC(=O)C(=CNc1nc(-c2ccc(Cl)cc2)cs1)C(=O)OCC`: -0.64% (inactive); for `Cc1ccc(Oc2c(C)[nH]c(=S)[nH]c2=O)cc1`: -0.61% (inactive); for `CCOC(=O)CCSc1cc(-n2cccc2)c(Cl)cc1[N+](=O)[O-]`: -0.25% (inactive). As for `O=C(O)/C=C/C(=O)Nc1ccc(NC(=O)c2ccccc2O)cc1`, the activation is 0.22% (inactive). The same measure for `N/C(=N\OCc1noc(-c2ccsc2)n1)c1ccc(C(F)(F)F)cc1`: -0.33% (inactive).

On to `Oc1ccccc1C=Nc1ccc(F)cc1`, for which the activation is -0.14% (inactive). As to `CCCCCCCN=C(C)c1ccccc1O`, the activation was -0.3% (inactive).

For the compound `Cn1/c(=N\N=C2CCCCC2)sc2ccccc21`, the activation was 0.03% (inactive). As to `O=S(=O)(NC1Cc2ccccc2C1)c1ccc(-c2csnn2)cc1`, the activation was -0.03% (inactive). The result for `Clc1ccc(C2=NN(Cc3ccccc3)CC2)s1` reads 0.29% (inactive); that for `CCOC(=O)COc1cccc2c(C)cc(=O)oc12`, -0.24% (inactive). The result for `Cn1cc(Br)c(-c2cccc(NC(=O)c3ccccc3Cl)c2)n1` reads -0.38% (inactive). The result for `Cc1noc(C)c1C(=O)Oc1cccc2cccnc12` reads 0.63% (inactive); that for `O=C(Nc1ccccc1)N1CCN(c2ncnc3sccc23)CC1`, -0.57% (inactive); that for `O=C1C(Nc2ccccc2)=CC(c2ccc([N+](=O)[O-])cc2)N1c1ccccc1` (stereo unspecified), -0.41% (inactive). For `CCOc1c(N2CCCCC2)c(=O)c1=O`, the activation is -0.13% (inactive). For the compound `COC(=O)/C(=C/c1ccccc1)c1ccccc1`, the activation is -0.19% (inactive).

As to `O=C(O)CC1(CC(=O)Nc2ccc(N3CCCCC3)cc2)CCCCC1`, the activation was -0.6% (inactive). Consider `O=C(CN1CCOCC1)NNC(=O)c1cccs1`, for which the activation was -0.03% (inactive). The same measure for `CCOC(=O)c1c(C)nn(-c2ncccc2NC(=O)Nc2cccc(Cl)c2Cl)c1C`: -0.32% (inactive); for `O=C(Cn1c(=Nc2ccc(F)cc2)oc2ccccc2c1=O)c1ccccc1`: -0.66% (inactive); for `CC1(C)C2CC[C@](C)(C2)C1NC(=O)c1c(Cl)cccc1Cl` (stereo partly specified): -0.41% (inactive).

In the case of `COC(=O)c1noc(C)c1-c1ccnn1C(=O)c1ccc(Cl)cc1`, the activation is 0.11% (inactive).

For `S=C1NCN(CCCn2ccnc2)CN1`, the activation is 0.16% (inactive). The same measure for `O=C(O)c1ncoc1-c1cccc(Cl)c1`: -0.29% (inactive). The result for `NC(=O)C1CCN(CC(O)COc2ccc(Cl)c(Cl)c2)CC1` (stereo unspecified) reads -0.63% (inactive). For the compound `Cn1cc(Cl)c(/C=C(\C#N)C(N)=O)n1`, the activation is -0.29% (inactive). Regarding `O=C(Nc1ccc(OC(F)F)cc1)Nc1coc(-c2ccccc2)c1`, the activation was -0.11% (inactive). On to `COC(=O)c1ccc(S(=O)(=O)N2CCN(c3ccc([N+](=O)[O-])cn3)CC2)n1C`, for which the activation was 0.16% (inactive). The same measure for `Cc1ncn2cc(-c3ccc(Cl)cc3Cl)[nH]c(=O)c12`: -0.34% (inactive).

Take `COc1ccc(C(=O)NNC(=O)c2c(OC)cc(C(F)(F)F)cc2C(F)(F)F)cc1`: the activation was 0.11% (inactive). For the compound `Cc1cc(C(F)(F)F)nc2c(-c3noc(-c4ccccc4)n3)cnn12`, the activation was -0.99% (inactive). The same measure for `CC(=O)NC12CC3(C)CC(C)(CC(C)(C3)C1)C2`: 1.34% (inactive). The result for `CC(C)(C)NC(=O)NCC(c1ccc[nH]1)C(F)(F)F` (stereo unspecified) reads -0.29% (inactive); that for `Cc1nc(-c2nnc(SCC(=O)c3ccc(F)cc3)n2C)cs1`, -0.64% (inactive); that for `c1ccc(C2=NCCN=C2c2ccccc2)cc1`, 0.16% (inactive). In the case of `O=C(O)c1ccccc1N/C=C/[N+](=O)[O-]`, the activation was -0.62% (inactive).

On to `O=C(Nn1cnnc1)c1ccc([N+](=O)[O-])cc1`, for which the activation is -0.58% (inactive). The same measure for `O=c1[nH]c2ccccc2c(=O)n1CCSc1ccc(Cl)cc1`: -0.73% (inactive); for `Cc1ccc(SCC(=O)Nc2ccc(F)cc2F)cc1`: 0.31% (inactive); for `CCSC(=O)NCc1ccccc1`: -0.05% (inactive). The same measure for `CC(C)S(=O)(=O)c1cscc1N/C=C(/C#N)C(=O)C1CC1`: 0% (inactive). The result for `Cc1nc(-c2ccccc2)sc1-c1nnc(C2CC2)o1` reads -0.45% (inactive); that for `Cn1c(=O)c2c(ncn2Cc2nnc(-c3ccccc3)o2)n(C)c1=O`, -0.05% (inactive); that for `O=c1[nH]/c(=C/c2ccc(OC(F)(F)F)cc2)c(=O)[nH]/c1=C/c1ccc(OC(F)(F)F)cc1`, -0.83% (inactive). For `CN(C)c1ccc(/C=C(\C#N)S(C)(=O)=O)c(Cl)c1`, the activation is -0.47% (inactive).

`O=[N+]([O-])c1ccc(CSc2nnc(-c3ccncc3)o2)cc1`: the activation was 0.14% (inactive).

For the compound `COc1ccc(CCN=C(C)c2cc(Cl)cc(Cl)c2O)cc1OC`, the activation is -0.13% (inactive). The result for `Cc1ccc(OC(=O)c2cccc([N+](=O)[O-])c2)c(Br)c1` reads 0.36% (inactive). The result for `O=C(O)C1CC2CC1CCC2O` (stereo unspecified) reads -0.37% (inactive); that for `CC(=O)Nc1ccc(S(=O)(=O)NNc2c(Cl)cncc2Cl)cc1Cl`, -0.55% (inactive); that for `O=C(Nc1ccccc1C(=O)NC1CCSC1)c1cccc(Cl)c1` (stereo unspecified), -0.57% (inactive). The result for `O=C1C=C(c2ccccc2)CN(C2CCCCC2)C1=O` reads -1.07% (inactive). Take `Cc1ccc(S(=O)(=O)N/N=C/c2ccc(O)cc2O)cc1`: the activation was -0.7% (inactive). The result for `CC(C)(C)OC(=O)n1ccc2cc(Br)ccc21` reads -0.83% (inactive); that for `Cn1c(S(=O)(=O)O)nc2ccccc21`, -0.35% (inactive). The result for `CC(C)c1ccc(NNS(=O)(=O)c2ccc(Cl)c(Cl)c2)cc1` reads -0.45% (inactive); that for `Cc1[nH]c2c(F)cc(F)cc2c(=O)c1I`, -0.36% (inactive); that for `O=C1c2cc(S(=O)(=O)Oc3ccccc3)ccc2-c2ccc(S(=O)(=O)Oc3ccccc3)cc21`, -1.18% (inactive).

As to `O=S(=O)(CCSc1ccccc1NS(=O)(=O)c1cccs1)c1ccc(Cl)cc1`, the activation is -0.38% (inactive). The same measure for `COc1ccc(OC(=O)/C=C/c2sc3ccccc3c2C)cc1`: -0.25% (inactive). On to `CS(=O)(=O)/N=C(\N)c1ccncc1`, for which the activation was -1.1% (inactive). `Cc1ccc(/C=c2\sc3nc4ccccc4n3c2=O)o1`: the activation was -0.36% (inactive).

For the origin of these results see PubChem BioAssay AID434982 (The Scripps Research Institute Molecular Screening Center, 2010).
